Our source for the z-score values is PubChem BioAssay.

SMILES strings stand for the structures. Activity calls are given as the source filed them.

Assay [1] in a line: A549 cell viability effects, profiling panel, calcein-AM fluorescence, 48 h, basal (AID 1162). The settings on record: higher = more signal.
Assay [2] is described as follows: adipocyte viability effects, profiling panel, cell-based, 3T3-L1 adipocytes, calcein-AM fluorescence, 48 h, basal (AID 1163). The note with it: 3T3-L1 adipocytes viability, higher = more signal.
Assay [3] in a line: HepG2 cell viability effects, profiling panel, calcein-AM fluorescence, 48 h, basal (AID 1164). The note with it: higher = more signal.
The nature of assay [4]: MM1S cell viability effects, profiling panel, calcein-AM fluorescence, 48 h, basal (AID 1165).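 Note: viability of MM1S multiple myeloma cells under basal unstimulated conditions.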 The note with it: higher = more signal.
Assay [5] is described as follows: basal RPMI8226 viability, no added stimulus, profiling panel, cell-based, calcein-AM fluorescence, 48 h, PK04 Diversity Set (AID 1166).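 Note: cells grown under basal conditions without added stimulus.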 The note with it: RPMI8226 myeloma viability, higher = more signal.
A short description of assay [6]: basal HepG2 mitochondrial membrane potential changes, profiling panel, cell-based, JC-1 fluorescence, 24 h, 100 nL compound (AID 1167). The note with it: higher = more signal.
Assay [7] is described as follows: basal 3T3-L1 adipocyte mitochondrial potential changes, profiling panel, cell-based, JC-1 fluorescence, 3T3-L1 adipocytes, 24 h, 100 nL compound (AID 1168). The settings on record: JC-1 mitochondrial fluorescence, higher = more signal, called active from +8 up or from −8 down.
Assay [8] is described as follows: basal RPMI8226 mitochondrial membrane potential changes, profiling panel, cell-based, JC-1 fluorescence, 24 h, 100 nL compound (AID 1169). The settings on record: RPMI8226 myeloma, JC-1 mitochondrial potential fluorescence, higher = more signal.
A short description of assay [9]: basal MM1S mitochondrial membrane potential changes, profiling panel, cell-based, JC-1 fluorescence, 24 h, 100 nL compound (AID 1170). The note with it: higher = more signal.
The nature of assay [10]: A549 lung cancer cell viability effects, profiling panel, resazurin fluorescence, 24 h, PK04 Diversity Set (AID 1171). The settings on record: higher = more signal, called active from +8 up or from −8 down. (In general: Resazurin is reduced to fluorescent resorufin, in cell work by metabolically active cells.)
Note: test concentration not given here.

With `COC(=O)[C@@H]1CC[C@H](C)[C@@H](c2ccc(C)cc2)N1C(=O)c1ccc(C=NO[C@@H](C)c2cc(-c3c(C)cc(C)cc3C)no2)cc1`, the z-score in assay [1] was 0.203; in [2], -0.576; in assay [3], 1.38; in assay [4] it was -0.56; in assay [5], 0.148; in assay [6], 3.24. Moreover, the z-score was 0.161 (inactive) in [7], 0.239 in assay [8], -0.749 in assay [9] and -0.462 (inactive) in [10].

`OC[C@H]1O[C@H](C#Cc2ccccc2)C=C[C@@H]1O`: the z-score in [1] was -0.259; in assay [2], 0.0466; in assay [3], 0.457; in assay [4], -3.41; in [5], -1.26; in [6] it was 0.552. For the same compound, the z-score in [7] is -0.397 (inactive); in [8] it was 0.607; in [9], -0.673; in [10] it was -0.852 (inactive).

As for `CC(C)(C)N1C(=O)[C@H]2[C@@H]3C(=CC[C@H]2C1=O)C(=O)[C@H]1O[C@H]1[C@H]3O`, the z-score in assay [1] was -2.32; in [2], -3.02; in assay [3], -4.31; in assay [4], -3.19; in assay [5], -3.9; in assay [6], 2.38. The z-score is 2.29 (inactive) in assay [7], -0.787 in [8], -2.59 in assay [9] and -3.43 (inactive) in assay [10].

For `CC(C)CON=C1C[C@@H](O)[C@@H](O)[C@@H]2[C@@H]3C(=O)N(Cc4ccccc4)C(=O)[C@@H]3CC[C@H]12`, the z-score in [1] was -0.216; in assay [2], 0.785; in [3], -0.155; in assay [4], 0.825; in assay [5], -0.48; in assay [6] it was 0.974. The z-score was -1.26 (inactive) in assay [7], -0.0623 in assay [8], -0.628 in assay [9] and 0.312 (inactive) in assay [10].

For `COC(=O)CC=C[C@@H](C)[C@@H](C=NOC[C@@H](C)[C@H](OCc1ccccc1)C(C)C)OC`, the z-score in [1] is -0.37; in assay [2], -0.0404; in [3] it was -0.0472; in assay [4], -0.18; in assay [5], -0.991; in [6], 0.0695. Moreover, the z-score in assay [7] is -1.61 (inactive); in assay [8] it was -0.151; in assay [9], -0.93; in assay [10], -0.891 (inactive).

For the compound `C[C@H]1CC[C@H]2C(=O)N[C@H](Cc3ccccc3)C(=O)N2[C@@H]1c1ccccc1`, the z-score in assay [1] was -0.103; in [2] it was 0.283; in assay [3] it was 0.194; in assay [4] it was -0.643; in assay [5], 0.0185; in assay [6] it was 0.399. Besides, the z-score in assay [7] is -0.556 (inactive); in assay [8], 0.471; in [9], 1.28; in assay [10] it was -0.232 (inactive).

In the case of `CCN1C(=O)[C@H]2[C@H]3[C@H](O)[C@H](O)CC(=NO[C@@H](C)c4cc(-c5c(C)cc(C)cc5C)no4)[C@@H]3CC[C@H]2C1=O`, the z-score in assay [1] was 0.165; in assay [2], 0.335; in assay [3], -0.401; in [4], -0.807; in assay [5] it was -1.14; in [6] it was -1.38. In addition, the z-score in assay [7] was -3.4 (inactive); in assay [8], 0.473; in assay [9], -0.176; in assay [10], 0.296 (inactive).

On to `O=C1[C@H]2CCn3c(=O)n(Cc4cc5c(cc4Cl)OCO5)c(=O)n3[C@H]2[C@H](O)[C@@H]2O[C@H]12`, for which the z-score in [1] was 0.173; in assay [2], -0.124; in assay [3] it was -0.0111; in assay [4], -1.72; in assay [5], -0.518; in [6], 0.039. The z-score in [7] was -0.275 (inactive); in assay [8] it was 0.177; in [9], -0.744; in assay [10] it was -0.963 (inactive).

Regarding `COC(=O)CC=C[C@@H](C)[C@@H](C=NOC(C)CN1CCCCc2nc(C)c(C)cc21)OC` (stereo not given in full), the z-score in assay [1] is -0.165; in assay [2], -0.213; in [3] it was -0.0272; in assay [4], -1.74; in assay [5], -0.444; in [6], -0.254. Further, the z-score in [7] is -0.142 (inactive); in [8] it was -0.497; in assay [9], 0.444; in assay [10], 0.0399 (inactive).

For the compound `CCN1C(=O)[C@H]2[C@H]3[C@H](O)[C@H](O)CC(=NO[C@H](C)c4cn([C@H](CO)Cc5ccccc5)nn4)[C@@H]3CC[C@H]2C1=O`, the z-score was 1.01 in assay [1]; -0.922 in assay [2]; 0.211 in assay [3]; -0.824 in [4]; 0.065 in assay [5]; -0.471 in assay [6]. For the same compound, the z-score in assay [7] is -1.16 (inactive); in assay [8], 0.271; in [9] it was -0.343; in assay [10] it was -1.13 (inactive).

Consider `CC(C)CON=C1C[C@@H](O)[C@@H](O)[C@@H]2[C@@H]3C(=O)N(Cc4ccc5c(c4)OCO5)C(=O)[C@@H]3CC[C@@H]12`, for which the z-score is 0.606 in [1]; -0.724 in [2]; -0.211 in assay [3]; 0.828 in assay [4]; -0.51 in assay [5]; 0.367 in assay [6]. The z-score in [7] was 0.115 (inactive); in assay [8], 0.492; in assay [9], -1.49; in assay [10], 0.471 (inactive).

Take `COc1ccc(O[C@H]2C=C[C@@H](c3ccccc3)O[C@@H]2CON=C(C)CCN2CCCc3nc(C)c(C)cc32)cc1`: the z-score in assay [1] was 0.0505; in [2], -0.351; in assay [3], -0.491; in [4], -2.13; in assay [5], -2.37; in [6] it was 2.98. Further, the z-score is -0.853 (inactive) in assay [7], 0.414 in assay [8], -0.294 in [9] and 0.154 (inactive) in assay [10].

As for `CCOC(=O)[C@H](Cc1ccccc1)NC(=O)CCC1CC(OC(=O)NCc2ccc3c(c2)OCO3)CC2(CCCC(COC(=O)NCCCN3CCCC3=O)O2)O1` (stereo not given in full), the z-score in [1] is 0.0325; in assay [2] it was 0.484; in assay [3], -0.152; in assay [4] it was -0.59; in assay [5] it was -1.6; in [6] it was 1.97. In addition, the z-score in [7] was -0.654 (inactive); in assay [8], 0.517; in assay [9], 0.547; in [10] it was 0.529 (inactive).

Regarding `CC(=O)OC[C@H]1O[C@@H](ON=C2[C@H]3CCn4c(=O)n(-c5ccccc5)c(=O)n4[C@H]3[C@H](O)[C@@H]3O[C@H]23)[C@H](OC(C)=O)[C@@H](OC(C)=O)[C@@H]1OC(C)=O`, the z-score was -0.0311 in assay [1]; -1.14 in assay [2]; 0.707 in assay [3]; -0.0928 in [4]; -0.105 in [5]; -0.506 in [6]. Besides, the z-score in assay [7] was -0.0849 (inactive); in [8], -0.0535; in assay [9], -0.64; in assay [10], -0.713 (inactive).

For the compound `CCOC(=O)CCN1C(=O)[C@H]2[C@H]3[C@H](O)[C@H](O)CC(=NOCC=C(C)CCC=C(C)C)[C@H]3CC[C@H]2C1=O`, the z-score is 0.844 in assay [1]; -1.23 in [2]; 0.536 in [3]; 0.345 in assay [4]; 0.15 in [5]; 0.572 in assay [6]. Moreover, the z-score in [7] was 0.408 (inactive); in assay [8], 0.523; in [9] it was -1.44; in assay [10], -1.1 (inactive).
